# Earlier results in PubChem BioAssay AID977608.
# Screen size: about 4,300 compounds; about 4,300 (100%) were called active. The limit is not given here; nearly all actives have IC50 up to about 1400 µM. So high a share suggests a set chosen from earlier hits. The list shows a part of the results. Where a SMILES comes first, the peptide text is derived from it. Square brackets hold non-standard residues; d marks the D form. Residues, ends and D or L forms follow the SMILES beside them. Peptide text beside a SMILES is read from it. * marks the point of attachment. Orn(CH(NH2)2) = NC(N)NCCC[C@H](N)C(=O)O; Abu = CC[C@H](N)C(=O)O; Dap = NC[C@H](N)C(=O)O; Propionyl = CCC(=O)*
# Assay: protein-ligand inhibition affinities from structures – PDB-derived complexes (AID 977608)
compound,measurement,setting,value
O=C[N+](=O)CCC[P+](O)(O)O,IC50,"literature IC50, protein: E. coli 1-deoxy-D-xylulose 5-phosphate reductoisomerase (DXR), PDB entry 1onp",0.03 µM (active)
same,IC50,"literature IC50, protein: Oxidoreductase, PDB entry 3upy",2.39 µM (active)
NC(=O)C[C@@H]1NC(=O)C2(CCCCC2)NC(=O)C[C@@H](c2ccc(C[P+](O)(O)O)cc2)/C=C/C[C@@H](Cc2cccc3ccccc23)CNC1=O,IC50,"literature IC50, protein: growth factor receptor binding protein SH2 domain, PDB entry 1x0n",0.02 µM (active)
CC(C)C1=CC2=C(C(O)C1=O)[C@@]1(C)CCCC(C)(C)[C@@H]1C(=O)C2 (stereo partly specified),IC50,"literature IC50, protein: Farnesyl pyrophosphate synthase HsFPPS-5, PDB entry 4p0v",1.2 µM (active)
O=C(c1csc(-c2ccsc2)n1)n1ccc2ccccc21,IC50,"literature IC50, protein: 3-OXOACYL-[ACYL-CARRIER-PROTEIN] REDUCTASE FABG, PDB entry 4bo6",0.18 µM (active)
H-SDFEEFSLDDIEQ-OH,IC50,"literature IC50, protein: ?-thrombin, PDB entry 1thr",4.2 µM (active)
CC[C@H](C)[C@H](NC(=O)[C@H](Cc1ccccc1)NC(=O)[C@H](Cc1ccc(O)cc1)NC(=O)[C@H](CCC(=O)O)NC(=O)[C@@H](N)CCCCN)C(=O)O (tested in a mixture with another compound) (H-KEYFI-OH),IC50,"literature IC50, protein: HLA class I histocompatibility antigen, A-2 alpha chain HLA-A*0201, PDB entry 4u6x",0.414 µM (active)
H-ETFEHWWSQLLS-OH,IC50,"literature IC50, protein: E3 ubiquitin-protein ligase Mdm2, PDB entry 3jzs",0.008 µM (active)
same,IC50,"literature IC50, protein: Human Protein Mdm4, PDB entry 3jzq",0.11 µM (active)
H-LTFEHWWAQLTS-OH,IC50,"literature IC50, protein: E3 ubiquitin-protein ligase Mdm2, PDB entry 3jzr",0.036 µM (active)
same,IC50,"literature IC50, protein: Human Protein Mdm4, PDB entry 3jzp",0.25 µM (active)
C#Cc1csc2c1NC(NC1CCCC1)=[N+](CC)C2O (stereo unspecified),IC50,"literature IC50, protein: High affinity cAMP-specific 3',5'-cyclic phosphodiesterase 7A PDE7A, PDB entry 4pm0",0.045 µM (active)
N#Cc1ccc(-c2ccc(OCC(=O)O)cc2CN2CCN(c3ccccn3)CC2)cc1,IC50,"literature IC50, protein: PANTOTHENATE KINASE, PDB entry 4bfy",0.12 µM (active)
CCc1c(N2CCOCC2=O)cccc1S(=O)(=O)N[C@@H](Cc1cc(-c2ccc(Cl)s2)on1)C(=O)N1CCC(OC)CC1,IC50,"literature IC50, protein: COAGULATION FACTOR X LIGHT CHAIN & COAGULATION FACTOR X, PDB entry 4btt",0.00143 µM (active)
COCCOCCc1c(C)c2cc(OC)c(O)c(C)c2oc1=O,IC50,"literature IC50, protein: Serine/threonine-protein kinase/endoribonuclease IRE1-alpha, PDB entry 4pl3",0.29 µM (active)
Cc1cc(O)c(C(C)C)cc1N=O,IC50,"literature IC50, protein: Serine/threonine-protein kinase PLK1, PDB entry 4h71",35.6 µM (active)
Oc1ccc(-c2nc(-c3ccc(F)cc3)c(-c3ccncc3)[nH]2)cc1,IC50,"literature IC50, protein: Bromodomain-containing protein 4 BRD4-1, PDB entry 4o77",2.5 µM (active)
N#Cc1ccc(O)cc1F,IC50,"literature IC50, protein: M-phase inducer phosphatase 2 CDC25B, PDB entry 4wh7",5000 µM (active)
CC(=O)N1CCC[C@H]([C@]2(Cc3cccc(Cl)c3)C(=O)Nc3cc(Cl)ccc32)C1,IC50,"literature IC50, protein: Humanized Xenopus E3 ubiquitin-protein ligase Mdm2, PDB entry 4lwt",3.9 µM (active)
CCOc1c(I)cc(Cl)cc1CNCCCNC(=O)Nc1ccsc1,IC50,"literature IC50, protein: Trypanosoma brucei methionyl-tRNA synthetase, PDB entry 4mw7",10 µM (active)
OCc1cc(-c2cn[nH]c2-c2ccc(F)cc2)ccn1,IC50,"literature IC50, protein: Casein kinase I isoform delta, PDB entry 4kbc",0.0142 µM (active)
COc1ccccc1-n1c(-c2cc(O)ccc2C)c[n+]2c3c(=O)[nH]c(=O)n(C)c3[nH]c12,IC50,"literature IC50, protein: EPH receptor A3, PDB entry 4gk2",0.0016 µM (active)
O=C1CCN(c2cccc([N+](=O)[O-])c2)C(=O)N1,IC50,"literature IC50, protein: Bifunctional protein GlmU, PDB entry 4kpz",1950 µM (active)
CSCC[C@H](NC(=O)[C@@H]1CCCN1C(=O)CNC(=O)[C@H](CO[P+](O)(O)O)NC(=O)[C@H](Cc1ccc(O)cc1)NC(=O)[C@@H](NC(=O)[C@@H](N)CCCNC(N)N)[C@@H](C)O)C(=O)N[C@@H](CC(N)=O)C(=O)N[C@@H](CCCCN)C(=O)N[C@H](C(=O)O)C(C)C,IC50,"literature IC50, protein: HLA class I histocompatibility antigen, PDB entry 3bh9",0.117 µM (active)
CCC(=O)NCCCC[C@H](NC(=O)[C@@H]1CCCN1C(=O)[C@H](CCCNC(N)N)NC(=O)[C@@H](NC(=O)[C@H](CCSC)NC(=O)[C@H](C)NC(=O)[C@@H](NC(=O)[C@@H]1CCCN1C(=O)[C@H](CCCNC(N)N)NC(=O)[C@H](CC(C)C)NC(=O)[C@H](CCCCN)NC(C)=O)C(C)C)C(C)C)C(=O)N[C@H](C(=O)N[C@@H](CCCNC(N)N)C(=O)O)C(C)C (Ac-KL[Orn(CH(NH2)2)]PVAMV[Orn(CH(NH2)2)]PK(Propionyl)V[Orn(CH(NH2)2)]-OH),IC50,"literature IC50, protein: E3 ubiquitin-protein ligase SIAH1, PDB entry 4i7d",0.1 µM (active)
CCC(=O)NC[C@H](NC(=O)[C@@H](NC(=O)[C@@H]1CCCN1C(=O)[C@H](CCCNC(N)N)NC(=O)[C@H](CC(C)C)NC(=O)[C@@H](N)CCCCN)C(C)C)C(=O)N[C@@H](CCSC)C(=O)N[C@H](C(=O)N[C@@H](CCCNC(N)N)C(=O)N1CCC[C@H]1C(=O)N[C@@H](Cc1c[nH]c2ccccc12)C(=O)N[C@H](C(=O)N[C@@H](CCCNC(N)N)C(=O)O)C(C)C)C(C)C (H-KL[Orn(CH(NH2)2)]PV[Dap](Propionyl)MV[Orn(CH(NH2)2)]PWV[Orn(CH(NH2)2)]-OH),IC50,"literature IC50, protein: E3 ubiquitin-protein ligase SIAH1 (T156C mutation), PDB entry 4i7c",0.006 µM (active)
CC[C@H](NC(=O)[C@@H](NC(=O)[C@@H]1CCCN1C(=O)[C@H](CCCNC(N)N)NC(=O)[C@@H](N)CC(C)C)C(C)C)C(=O)N[C@@H](CCSC)C(=O)N[C@H](C(=O)N[C@@H](CCCNC(N)N)C(=O)N1CCC[C@H]1C(=O)N[C@H](C(=O)N[C@H](C(=O)O)C(C)C)[C@@H](C)O)C(C)C (H-L[Orn(CH(NH2)2)]PV[Abu]MV[Orn(CH(NH2)2)]PTV-OH),IC50,"literature IC50, protein: E3 ubiquitin-protein ligase SIAH1, PDB entry 4i7b",2 µM (active)
CC(C)C[C@H](NC(=O)[C@H](CC(C)C)NC(=O)[C@H](CC(C)C)NC(=O)[C@H](CCCCN)NC(=O)[C@H](CCCCN)NC(=O)[C@H](CC(C)C)NC(=O)[C@H](CC(C)C)NC(=O)[C@H](CO)NC(=O)[C@@H]1CCCN1)C(=O)N[C@@H](C)C(=O)N1CCC[C@H]1C(=O)N[C@@H](C)C=O (H-PSLLKKLLLAPA-aldehyde),IC50,"literature IC50, protein: PPARgama, PDB entry 3cs8",1.7 µM (active)
CC(C)C[C@H](NC(=O)[C@@H](O)CC(=O)O)C(=O)NCCCCNC(N)N,IC50,"literature IC50, protein: Streptopain, PDB entry 4d8e",0.098 µM (active)
CCC(CC)[C@H](NC(C)=O)[C@@H]1[C@H](O)[C@@H](C(=O)O)C[C@H]1NC(N)N,IC50,"literature IC50, protein: Neuraminidase, PDB entry 4mwv",0.0004 µM (active)
same,IC50,"literature IC50, protein: Neuraminidase, PDB entry 4mx0",0.185 µM (active)
